# According to PubChem BioAssay (Tox21):
# Results filed as inconclusive are left out. Values without a mark were called inactive. The source made the active and inactive calls. Calls come from the whole dose curve.
# Biological target: Thyrotropin receptor (Homo sapiens) (UniProt P16473)
# Experiment: qHTS assay to identify small molecule antagonists of the thyroid stimulating hormone receptor (TSHR) signaling pathway (AID 1259385); note: nearly all actives have a fitted effect of over 20% in size
# Conditions: TSHR-HEK293 cAMP HTRF, TSH-stimulated antagonist mode; series mostly up to 92.4 µM; activity change, negative = inhibition: at the top concentration
# Description: U.S. Tox21 Program National Center for Advancing Translational Sciences [NCATS] NIH Chemical Genomics Center [NCGC] U.S. Environmental Protection Agency [EPA] National Institutes of Environmental Health Sciences [NIEHS] National Toxicology Program [NTP] U.S. Food and Drug Administration [FDA] Tox21 Assay Overview: TSHR is the receptor for thyrotropin (thyroid stimulating hormone or TSH), a member of the glycoprotein hormone family. TSH is released by the anterior pituitary gland and is the main regulator of thyroid gland growth and development. Upon binding circulating thyrotropin, a G-protein signal cascade activates adenylyl cyclase and […] cAMP concentration is increased. cAMP is a key second messenger involved extensively in cellular signal transduction pathways associated with the majority of G-protein coupled receptors (GPCRs). The activation of these GPCRs by neurotransmitters, lipids, nucleotides, peptides and hormones results in the activation or the inhibition of plasma membrane-bound adenylate cyclase through heterotrimeric G-proteins. A cell-based TSHR assay can be used to screen chemical compounds that modulate TSHR either in agonist or antagonist mode.
# Tox21 Assay Protocol Summary: TSHR-Hek293 cells were dispensed at 800 cells/4uL/well in 1536-well white plates using a Multidrop dispenser. After the assay plates were incubated at a 37C/5% CO2 incubator for 18 hrs, 23 nL of compounds dissolved in DMSO, positive controls or DMSO only was transferred to the assay plate by a pin tool, followed by 1 ul medium containing Ro20-1724. For the antagonist mode screening, 1 uL of TSH was added on the top of the cell/compound mixtures to achieve a final agonist concentration of 1.5 ng/mL. After 30 min of incubation at room temperature, 2.5 ul/well of cAMP-d2 and 2.5 ul/well of anti-cAMP-cryptate were added respectively into the assay plates using a Flying Reagent Dispenser. The plates were incubated at room temperature for 1 hr. The fluorescence intensity in the plates was measured using an Envision plate reader. Each test compound was measured at 15 concentrations and in triplicates.
# % is set by controls: 0 for no effect and ±100 for the full control effect.
# Sequence of Thyrotropin receptor (Homo sapiens) (P16473 whole entry, looked up): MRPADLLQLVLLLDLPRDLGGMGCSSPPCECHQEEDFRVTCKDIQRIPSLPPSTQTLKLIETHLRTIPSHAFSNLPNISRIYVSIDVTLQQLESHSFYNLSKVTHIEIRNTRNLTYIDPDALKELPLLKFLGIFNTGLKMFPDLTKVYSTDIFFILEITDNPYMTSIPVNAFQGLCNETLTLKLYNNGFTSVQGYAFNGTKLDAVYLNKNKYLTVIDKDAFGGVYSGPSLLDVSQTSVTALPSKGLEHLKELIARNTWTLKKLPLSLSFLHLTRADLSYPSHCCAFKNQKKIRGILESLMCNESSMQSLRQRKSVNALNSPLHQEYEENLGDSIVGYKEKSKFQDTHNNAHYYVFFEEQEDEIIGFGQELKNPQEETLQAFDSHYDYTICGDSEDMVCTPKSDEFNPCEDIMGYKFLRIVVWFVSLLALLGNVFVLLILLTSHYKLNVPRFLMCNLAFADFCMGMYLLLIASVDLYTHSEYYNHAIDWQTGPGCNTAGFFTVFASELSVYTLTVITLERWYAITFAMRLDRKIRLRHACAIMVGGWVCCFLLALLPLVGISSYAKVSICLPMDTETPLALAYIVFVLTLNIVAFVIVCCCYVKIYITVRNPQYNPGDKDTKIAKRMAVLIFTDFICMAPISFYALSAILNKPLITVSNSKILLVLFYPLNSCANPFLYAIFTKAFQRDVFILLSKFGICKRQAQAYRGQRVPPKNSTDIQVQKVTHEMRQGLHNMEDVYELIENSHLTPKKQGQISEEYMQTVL
SMILES,outcome,"activity change, negative = inhibition"
[N-]=[N+]=CC(=O)OC[C@H](N)C(=O)O,inactive,
CC(C)CCCCCCOC(=O)c1ccccc1C(=O)OCCCCCCC(C)C,inactive,
CNC(=O)O/N=C/C(C)(C)SC,inactive,
CNC(=O)O/N=C(\SC)C(=O)N(C)C,inactive,
OC[C@@H](O)[C@H]1O[C@@H]2O[C@H](C(Cl)(Cl)Cl)O[C@@H]2[C@H]1O,inactive,
O=C(O)c1cc(Oc2ccc(C(F)(F)F)cc2Cl)ccc1[N+](=O)[O-],inactive,
O=C(O)C1C(C(=O)O)C2(Cl)C(Cl)=C(Cl)C1(Cl)C2(Cl)Cl (stereo not given),inactive,
Nc1ncc([N+](=O)[O-])s1,inactive,
CC(C)(C)C(=O)CCl,inactive,
N#Cc1ccccn1,inactive,
Cc1ccccc1N,inactive,
COc1nc(NC(C)C)nc(NC(C)C)n1,inactive,
CCOc1ccc(N)cc1,inactive,
Cc1cccc(C)c1N,inactive,
Cl/C=C/Cl,inactive,
O=[N+]([O-])c1ccc(Cl)c(Cl)c1,inactive,
CN(C)C(=O)Nc1cccc(C(F)(F)F)c1,inactive,
C=CC#N,inactive,
O=[N+]([O-])c1ccc(Cl)cc1,inactive,
Nc1ccc([As](=O)(O)O)cc1,inactive,

SMILES,outcome,"activity change, negative = inhibition"
C/C=C/c1ccc2c(c1)OCO2,inactive,
CCCCC(CC)C(=O)Cl (stereo not given),inactive,
CCNc1nc(Cl)nc(NC(C)C)n1,inactive,
O=C(O)COc1ccccc1,inactive,
C[C@H]1C(=O)O[C@@H]2CCN3CC=C(COC(=O)[C@](C)(O)[C@]1(C)O)[C@H]23,inactive,
Nc1cccc(Cl)c1,inactive,
CN(C)C(=O)Cl,inactive,
OCCCCO,inactive,
O=[N+]([O-])c1cc([As](=O)(O)O)ccc1O,inactive,
Oc1c(Br)cc(Br)cc1Br,inactive,
ClCCOCCCl,inactive,
Clc1cnc(Oc2ccc(Oc3ncc(Cl)cc3Cl)cc2)c(Cl)c1,,-3.64% [at 42.5 µM]
C=CC(=O)OCCCCCC(C)C,inactive,
O=C/C=C/c1ccccc1,inactive,
Cc1ccc(O)c(C)c1,inactive,
FC(F)(F)c1ccc(Cl)cc1,inactive,
CNC(=O)O/N=C/C(C)(C)S(C)=O (stereo not given),inactive,
OCC(O)CCl (stereo not given),inactive,
Cc1cccc(N)c1C,inactive,
N#CN=C(N)N,inactive,
